Reference: PubChem BioAssay (NCATS)
Inconclusive results are not listed. Where a call stands in place of a potency, no number is given. Activity calls are given as the source filed them. The call rests on the fitted dose curve; in most records, active means well fitted curve in the direction sought with a large enough effect; inconclusive means small, poorly fitted or top-dose-only effect, or another doubt; inactive means no such curve, though single readings can be large; an effect the other way counts as inactive or inconclusive.

How the values were obtained:
[1] = target: Arylsulfatase A (Homo sapiens) (UniProt P15289); experiment: qHTS screen for enhancers of Arylsulfatase A (ASA1): LOPAC Validation Assay (AID 720538); settings: ASA enzyme activity, LOPAC qHTS enhancer assay; series mostly up to 57.5 µM; further: potency means the concentration at half of the fitted maximal effect
Chain of Arylsulfatase A (Homo sapiens) (P15289 whole entry, looked up): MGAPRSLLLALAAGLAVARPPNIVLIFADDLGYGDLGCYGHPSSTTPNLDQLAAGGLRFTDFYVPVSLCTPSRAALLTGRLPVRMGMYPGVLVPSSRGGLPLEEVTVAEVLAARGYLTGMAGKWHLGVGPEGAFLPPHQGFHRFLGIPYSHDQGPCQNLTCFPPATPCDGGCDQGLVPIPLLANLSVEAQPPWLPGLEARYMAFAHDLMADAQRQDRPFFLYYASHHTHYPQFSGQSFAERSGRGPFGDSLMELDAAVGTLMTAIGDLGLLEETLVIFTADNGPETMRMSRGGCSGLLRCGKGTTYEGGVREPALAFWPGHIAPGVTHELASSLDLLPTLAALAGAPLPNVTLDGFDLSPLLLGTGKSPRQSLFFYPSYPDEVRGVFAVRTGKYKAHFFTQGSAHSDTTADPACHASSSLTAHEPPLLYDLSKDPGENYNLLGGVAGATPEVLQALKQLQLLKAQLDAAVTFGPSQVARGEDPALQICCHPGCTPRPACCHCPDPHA
Summary of the method: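 First, ASA-I179S fibroblasts from an MLD patient adhered for 6 hrs. Next, compounds were added for 48h. Then pNCS substrate (0.5mM final) with lysis buffer reacted 14h at room temperature before NaOH stop and fluorescence measurement.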

[2] = qHTS for compounds that reverse cellular toxicity of Amyloid beta (A-beta) peptide in yeast: LOPAC Validation Assay (AID 720559); settings: yeast expressing A-beta; series mostly up to 46.1 µM
Summary of the method: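 Activity is expressed relative to DMSO and an equimolar ferric chloride/clioquinol mix. Compounds were pinned into medium with A-beta-expressing yeast, grown 48 hr at 30 C, then read by absorbance at 600 nm.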

[3] = target: Tyrosine-protein kinase Yes (Homo sapiens) (UniProt P07947); experiment: qHTS for small molecule inhibitors of Yes1 kinase: Primary Screen (AID 686947); settings: Yes1 kinase biochemical qHTS inhibition; further: potency means the concentration at half of the fitted maximal effect; nearly all actives have a fitted effect of over 60% in size
Chain of Tyrosine-protein kinase Yes (Homo sapiens) (P07947 whole entry, looked up): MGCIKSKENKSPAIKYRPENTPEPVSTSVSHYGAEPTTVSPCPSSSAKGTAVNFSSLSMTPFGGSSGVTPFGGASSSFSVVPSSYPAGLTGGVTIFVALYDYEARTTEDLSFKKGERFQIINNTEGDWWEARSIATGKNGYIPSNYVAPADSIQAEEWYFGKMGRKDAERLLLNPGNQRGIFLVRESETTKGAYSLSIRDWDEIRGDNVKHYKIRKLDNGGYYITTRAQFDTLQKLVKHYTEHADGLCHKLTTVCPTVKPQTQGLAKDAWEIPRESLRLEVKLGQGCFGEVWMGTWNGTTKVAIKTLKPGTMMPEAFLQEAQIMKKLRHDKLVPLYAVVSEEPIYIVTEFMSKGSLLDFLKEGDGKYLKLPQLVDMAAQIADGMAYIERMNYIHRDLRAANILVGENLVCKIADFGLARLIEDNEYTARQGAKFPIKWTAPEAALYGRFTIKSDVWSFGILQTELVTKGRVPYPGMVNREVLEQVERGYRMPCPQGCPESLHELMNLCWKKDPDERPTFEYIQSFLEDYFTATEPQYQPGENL
Summary of the method: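 ADP-Glo luminescence readout; final 4 nM Yes1, 0.1 mM ATP, 0.3 mg/mL poly(E4Y), Tris pH 7.5, MgCl2, DTT, Brij-35. 20 min compound preincubation, 60 min reaction at RT. Normalized to DMSO wells with and without enzyme.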

[4] = qHTS for small molecule inhibitors of Yes1 kinase: Counter Assay (AID 686950); settings: series mostly up to 76.9 µM;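 further: no kinase present so only ADP-Glo detection of a fixed ADP amount is tested; luminescence from ADP-Glo reporting ADP in a fixed ATP and ADP mixture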
Text: The Src family of non-receptor protein tyrosine kinases contains nine members, including Yes1, Src, Fyn, Lyn, and […]. These kinases have important roles in a variety of cellular functions, such as cell proliferation, survival, and differentiation. Src, the most well characterized member of this family, has been previously identified as a proto-oncogene. […] In melanoma, it has been shown that Yes1, and not other family members, such as Src, is functionally involved in the malignant phenotype. Additionally, a recent study examining the downregulation of Yes1 by shRNA found significant effects on cell survival/growth for basal-like and Her2-positive breast cancers. Despite the potential for Yes1 to be a target for the above-described cancers, there are very few reports on the identification of potent and selective inhibitors of Yes1 kinase. […]
Two microliter of buffer (columns 1-48) are dispensed into Greiner, white solid-bottom 1536-well assay plates. […] The amount of ADP is then quantified by the ADP-Glo Kit (Promega, Madison, WI). First, 2 uL of the first kit reagent is added, and the reaction is incubated for 45 minutes; then, 4 uL of the second kit reagent are added and the reaction is incubated for 30 minutes at which time the luminescence is read on a Viewlux plate reader (Perkin-Elmer, Waltham, MA). […]

[5] = qHTS for Activators of Parkin Expression: LOPAC Validation Assay (NLuc Reporter) (AID 720572); settings: Parkin promoter NanoLuc reporter cells, luminescence; series mostly up to 46.1 µM
Summary of the method: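 Neuronal line stably carrying a FLuc/NLuc coincidence reporter under the Parkin promoter, seeded 24 h, then dosed in 7-point series for 24 h at 37 C. NLuc luminescence read after FLuc; normalized to DMSO and positive control (100%).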

SMILES | Potency [1] | outcome [2] | Potency [3] | outcome [4] | Potency [5]
Oc1ccc(/C=C/c2ccc(/C=C/c3ccc(O)cc3)c(Br)c2)cc1 | inactive | inactive |  |  | 
CN(C)S(=O)(=O)c1ccc2c(c1)/C(=C/c1cc3c([nH]1)CCCC3)C(=O)N2 | inactive | inactive | 97.2 nM (active) | inactive | inactive
CCCn1c(=O)c2c(ncn2C)n(CCC)c1=O | inactive | inactive |  |  | inactive
CN1CCC2(CCN3CCc4c(oc5ccccc45)C3C2)N(C)C1=O (stereo not given) | inactive | inactive |  |  | inactive
COc1cc(C(O)C(=O)O)ccc1O (stereo not given) | inactive | inactive |  |  | inactive
O=C(O)C1=CCCNC1 | inactive | inactive |  |  | inactive
CC(C)Cn1c(=O)n(C)c(=O)c2[nH]cnc21 | inactive | inactive |  |  | inactive
Nc1ncnc2c1ncn2C1CCCO1 (stereo not given) | 2690 nM (active) | inactive |  |  | inactive
COc1cc(CNC(=O)CCCCCCC(C)C)ccc1O | inactive | inactive |  |  | inactive
CCCCOC(=O)NS(=O)(=O)c1sc(CC(C)C)cc1-c1ccc(Cn2c(CC)nc3c(C)cc(C)nc32)cc1 | inactive | inactive |  |  | 
N[C@H]1CONC1=O | inactive |  |  |  | 
Nc1ncnc2c1ncn2C1CCCC1 | inactive | inactive |  |  | inactive
COc1ccc2c(c1)c(CC(=O)O)c(C)n2C(=O)c1ccccc1 | inactive | inactive |  |  | 
O=C1C2C=CC=CC2=NC(=S)N1CCN1CCC(=C(c2ccc(F)cc2)c2ccc(F)cc2)CC1 (stereo not given) | inactive | inactive |  |  | inactive
COc1cc(N)c(Cl)cc1C(=O)OCCN1CCCCC1 | inactive | inactive |  |  | inactive
CN[C@H](CC(=O)O)C(=O)O | inactive | inactive |  |  | inactive
